# Assay results reported in the supplement of paper PMC6411743.
# ± gives the standard deviation of the averaged measurements. About 6,200 targets were measured; listed, in parts, are those with the largest changes and a random draw of the rest.
# Legend:
# Test in all cases: NP40-soluble protein abundance relative to vehicle (solubility fold change) (ratio); higher = more soluble protein in presence of AMP-PNP
# UniProt Q9BY77|Q9BY77-2 = biological target: T1, UniProt Q9BY77|Q9BY77-2
# T1 sequence (whole entry): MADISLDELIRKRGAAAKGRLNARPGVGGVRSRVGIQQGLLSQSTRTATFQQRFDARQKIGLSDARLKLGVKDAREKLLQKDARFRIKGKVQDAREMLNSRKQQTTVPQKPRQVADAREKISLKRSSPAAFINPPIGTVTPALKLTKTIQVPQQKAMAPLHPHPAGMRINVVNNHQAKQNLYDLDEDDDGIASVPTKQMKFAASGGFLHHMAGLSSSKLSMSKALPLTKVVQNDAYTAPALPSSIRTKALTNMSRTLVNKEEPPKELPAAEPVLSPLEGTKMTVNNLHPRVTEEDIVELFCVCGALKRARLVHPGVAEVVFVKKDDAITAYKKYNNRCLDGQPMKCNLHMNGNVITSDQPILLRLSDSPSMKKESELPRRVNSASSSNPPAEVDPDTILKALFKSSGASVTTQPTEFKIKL
# Procedure, shortened: (§1)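 Values are fold changes against the detergent-processed vehicle, based on vsn-normalised intensities. Jurkat crude lysate was treated at eight concentrations from 0.1 to 10 mM (10 min at room temperature, then 3 min at 37 °C), solubilised with 0.8% NP40 and benzonase, ultracentrifuged and analysed by TMT-labelled LC-MS/MS over three independent experiments.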
# UniProt Q9H9J4|Q9H9J4-2 = biological target: T2, UniProt Q9H9J4|Q9H9J4-2
# T2 sequence (whole entry): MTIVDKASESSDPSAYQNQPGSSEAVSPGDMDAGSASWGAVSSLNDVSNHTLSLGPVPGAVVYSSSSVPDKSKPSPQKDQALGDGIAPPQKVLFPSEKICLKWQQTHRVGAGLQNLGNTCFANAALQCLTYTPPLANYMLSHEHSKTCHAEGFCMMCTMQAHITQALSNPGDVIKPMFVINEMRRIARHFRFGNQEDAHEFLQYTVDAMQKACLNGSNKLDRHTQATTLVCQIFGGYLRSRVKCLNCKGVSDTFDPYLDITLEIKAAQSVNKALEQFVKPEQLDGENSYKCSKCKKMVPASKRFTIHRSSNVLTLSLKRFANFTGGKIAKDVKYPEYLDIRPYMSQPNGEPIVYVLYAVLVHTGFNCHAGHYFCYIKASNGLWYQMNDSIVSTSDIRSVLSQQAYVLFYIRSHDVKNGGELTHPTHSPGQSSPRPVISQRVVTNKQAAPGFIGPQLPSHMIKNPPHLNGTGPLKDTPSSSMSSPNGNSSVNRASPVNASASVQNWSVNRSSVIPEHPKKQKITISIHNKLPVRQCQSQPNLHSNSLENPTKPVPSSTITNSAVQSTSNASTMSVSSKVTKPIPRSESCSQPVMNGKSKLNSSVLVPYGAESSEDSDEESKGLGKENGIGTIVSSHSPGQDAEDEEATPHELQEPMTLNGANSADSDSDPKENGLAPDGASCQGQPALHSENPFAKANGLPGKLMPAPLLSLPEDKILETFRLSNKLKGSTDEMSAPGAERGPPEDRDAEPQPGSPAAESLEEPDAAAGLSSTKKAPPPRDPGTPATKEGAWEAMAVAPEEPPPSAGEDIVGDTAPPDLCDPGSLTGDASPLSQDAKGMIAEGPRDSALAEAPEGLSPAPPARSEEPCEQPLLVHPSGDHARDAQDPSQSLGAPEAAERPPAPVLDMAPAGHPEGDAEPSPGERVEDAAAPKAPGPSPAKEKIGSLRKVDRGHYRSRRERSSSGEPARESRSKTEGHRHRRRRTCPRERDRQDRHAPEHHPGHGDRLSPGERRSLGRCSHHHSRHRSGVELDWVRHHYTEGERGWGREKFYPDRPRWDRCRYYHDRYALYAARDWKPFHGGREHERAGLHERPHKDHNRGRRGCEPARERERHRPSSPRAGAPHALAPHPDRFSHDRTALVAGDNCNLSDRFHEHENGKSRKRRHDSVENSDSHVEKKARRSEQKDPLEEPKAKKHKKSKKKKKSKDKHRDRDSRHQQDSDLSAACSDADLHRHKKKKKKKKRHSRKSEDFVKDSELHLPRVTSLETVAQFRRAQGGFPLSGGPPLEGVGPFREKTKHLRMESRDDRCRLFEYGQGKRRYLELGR
# Procedure, shortened: as §1
# UniProt Q9NPJ3 = biological target: T3, UniProt Q9NPJ3
# T3 sequence (whole entry): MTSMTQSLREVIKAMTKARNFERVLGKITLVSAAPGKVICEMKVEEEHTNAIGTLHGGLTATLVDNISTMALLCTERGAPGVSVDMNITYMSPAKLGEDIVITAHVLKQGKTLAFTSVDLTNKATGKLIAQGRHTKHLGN
# Procedure, shortened: as §1
# [1] = biological target: T4, UniProt Q9NQ86-4|E9PBG3|Q9NQ86
# T4 sequence (whole entry): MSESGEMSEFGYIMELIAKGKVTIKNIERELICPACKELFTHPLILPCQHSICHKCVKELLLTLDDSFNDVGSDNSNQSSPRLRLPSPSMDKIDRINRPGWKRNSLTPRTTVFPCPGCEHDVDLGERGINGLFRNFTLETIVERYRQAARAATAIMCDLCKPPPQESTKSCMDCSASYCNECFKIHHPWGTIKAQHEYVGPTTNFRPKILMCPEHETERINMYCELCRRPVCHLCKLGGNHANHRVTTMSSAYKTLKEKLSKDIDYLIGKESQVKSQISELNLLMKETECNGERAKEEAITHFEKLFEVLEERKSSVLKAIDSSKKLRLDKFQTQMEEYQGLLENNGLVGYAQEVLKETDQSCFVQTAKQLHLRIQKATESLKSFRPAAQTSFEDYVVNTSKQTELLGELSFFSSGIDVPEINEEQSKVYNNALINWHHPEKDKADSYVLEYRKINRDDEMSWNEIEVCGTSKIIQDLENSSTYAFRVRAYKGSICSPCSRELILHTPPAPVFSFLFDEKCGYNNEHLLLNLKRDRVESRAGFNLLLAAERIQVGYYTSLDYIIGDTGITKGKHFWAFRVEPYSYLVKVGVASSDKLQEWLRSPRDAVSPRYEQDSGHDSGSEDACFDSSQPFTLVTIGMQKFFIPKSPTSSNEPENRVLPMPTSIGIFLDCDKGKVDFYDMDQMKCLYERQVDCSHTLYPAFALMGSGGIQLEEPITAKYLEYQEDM
# Procedure, shortened: as §1
# UniProt Q9NUS5 = biological target: T5, UniProt Q9NUS5
# T5 sequence (whole entry): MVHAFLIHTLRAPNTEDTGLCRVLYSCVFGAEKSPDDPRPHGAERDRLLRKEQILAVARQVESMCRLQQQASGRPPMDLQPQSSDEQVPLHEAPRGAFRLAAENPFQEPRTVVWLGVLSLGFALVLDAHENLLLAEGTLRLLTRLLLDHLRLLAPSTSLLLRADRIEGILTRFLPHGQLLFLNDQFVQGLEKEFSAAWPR
# Procedure, shortened: as §1
# [2] = biological target: T6, UniProt Q9NVH6|Q9NVH6-7|Q9NVH6-8
# T6 sequence (whole entry): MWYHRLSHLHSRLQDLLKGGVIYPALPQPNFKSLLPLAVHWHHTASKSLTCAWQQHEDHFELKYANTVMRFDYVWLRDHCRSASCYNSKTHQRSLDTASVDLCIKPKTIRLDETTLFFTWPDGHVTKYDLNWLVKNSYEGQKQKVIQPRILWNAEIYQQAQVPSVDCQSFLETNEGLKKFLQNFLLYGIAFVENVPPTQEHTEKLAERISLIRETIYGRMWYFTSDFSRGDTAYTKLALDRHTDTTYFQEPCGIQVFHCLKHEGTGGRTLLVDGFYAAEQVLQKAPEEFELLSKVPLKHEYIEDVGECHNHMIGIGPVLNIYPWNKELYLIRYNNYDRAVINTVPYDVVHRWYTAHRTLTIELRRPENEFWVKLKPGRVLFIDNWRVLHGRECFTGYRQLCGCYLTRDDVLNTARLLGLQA
# Procedure, shortened: as §1
# VRK1 = biological target: T7, VRK1 (UniProt Q99986)
# T7 sequence (whole entry): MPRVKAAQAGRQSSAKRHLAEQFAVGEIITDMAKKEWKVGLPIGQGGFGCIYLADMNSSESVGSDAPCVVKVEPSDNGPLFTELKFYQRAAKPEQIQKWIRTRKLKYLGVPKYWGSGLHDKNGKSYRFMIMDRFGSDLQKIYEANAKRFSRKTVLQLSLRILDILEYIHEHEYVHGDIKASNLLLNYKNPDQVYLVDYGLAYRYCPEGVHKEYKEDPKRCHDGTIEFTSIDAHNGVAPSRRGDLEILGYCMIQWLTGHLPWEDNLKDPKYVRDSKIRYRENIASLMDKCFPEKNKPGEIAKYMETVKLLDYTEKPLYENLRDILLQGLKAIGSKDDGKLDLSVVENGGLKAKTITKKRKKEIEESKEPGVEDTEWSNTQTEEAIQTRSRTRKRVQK
# Procedure, shortened: as §1
structure (smiles),measurement,setting,value
Nc1ncnc2c1ncn2[C@@H]1O[C@H](COP(=O)(O)OP(=O)(O)NP(=O)(O)O)[C@@H](O)[C@H]1O [adenylyl imidodiphosphate],NP40-soluble protein abundance,UniProt Q9BY77|Q9BY77-2; concentration: 6mM,1.17 ± 0.016
same,NP40-soluble protein abundance,UniProt Q9BY77|Q9BY77-2; concentration: 8mM,1.24 ± 0.028
same,NP40-soluble protein abundance,UniProt Q9BY77|Q9BY77-2; concentration: 10mM,1.37 ± 0.081
same,NP40-soluble protein abundance,UniProt Q9H9J4|Q9H9J4-2; concentration: 1mM,1.02 ± 0.026
same,NP40-soluble protein abundance,UniProt Q9H9J4|Q9H9J4-2; concentration: 2mM,1.03 ± 0.035
same,NP40-soluble protein abundance,UniProt Q9H9J4|Q9H9J4-2; concentration: 4mM,1.01 ± 0.035
same,NP40-soluble protein abundance,UniProt Q9H9J4|Q9H9J4-2; concentration: 6mM,0.993 ± 0.011
same,NP40-soluble protein abundance,UniProt Q9H9J4|Q9H9J4-2; concentration: 8mM,1.03 ± 0.03
same,NP40-soluble protein abundance,UniProt Q9H9J4|Q9H9J4-2; concentration: 10mM,1.04 ± 0.04
same,NP40-soluble protein abundance,UniProt Q9NPJ3; concentration: 1mM,0.947 ± 0.014
same,NP40-soluble protein abundance,UniProt Q9NPJ3; concentration: 2mM,0.9081 ± 0.0059
same,NP40-soluble protein abundance,UniProt Q9NPJ3; concentration: 4mM,0.9 ± 0.028
same,NP40-soluble protein abundance,UniProt Q9NPJ3; concentration: 6mM,0.974 ± 0.062
same,NP40-soluble protein abundance,UniProt Q9NPJ3; concentration: 8mM,0.976 ± 0.032
same,NP40-soluble protein abundance,UniProt Q9NPJ3; concentration: 10mM,0.948 ± 0.076
same,NP40-soluble protein abundance,[1]; concentration: 1mM,0.952 ± 0.04
same,NP40-soluble protein abundance,[1]; concentration: 2mM,0.976 ± 0.047
same,NP40-soluble protein abundance,[1]; concentration: 4mM,0.994 ± 0.042
same,NP40-soluble protein abundance,[1]; concentration: 6mM,0.998 ± 0.017
same,NP40-soluble protein abundance,[1]; concentration: 8mM,1 ± 0.044
same,NP40-soluble protein abundance,[1]; concentration: 10mM,1.01 ± 0.023
same,NP40-soluble protein abundance,UniProt Q9NUS5; concentration: 1mM,0.96 ± 0.016
same,NP40-soluble protein abundance,UniProt Q9NUS5; concentration: 2mM,0.936 ± 0.051
same,NP40-soluble protein abundance,UniProt Q9NUS5; concentration: 4mM,0.963 ± 0.02
same,NP40-soluble protein abundance,UniProt Q9NUS5; concentration: 6mM,0.948 ± 0.012
same,NP40-soluble protein abundance,UniProt Q9NUS5; concentration: 8mM,0.938 ± 0.038
same,NP40-soluble protein abundance,UniProt Q9NUS5; concentration: 10mM,0.936 ± 0.041
same,NP40-soluble protein abundance,[2]; concentration: 1mM,0.969 ± 0.051
same,NP40-soluble protein abundance,[2]; concentration: 2mM,0.9817 ± 0.0096
same,NP40-soluble protein abundance,[2]; concentration: 4mM,0.984 ± 0.06
same,NP40-soluble protein abundance,[2]; concentration: 6mM,0.972 ± 0.065
same,NP40-soluble protein abundance,[2]; concentration: 8mM,0.985 ± 0.018
same,NP40-soluble protein abundance,[2]; concentration: 10mM,0.969 ± 0.046
same,NP40-soluble protein abundance,VRK1; concentration: 1mM,1.08 ± 0.036
same,NP40-soluble protein abundance,VRK1; concentration: 2mM,1.1 ± 0.078
same,NP40-soluble protein abundance,VRK1; concentration: 4mM,1.22 ± 0.03
same,NP40-soluble protein abundance,VRK1; concentration: 6mM,1.43 ± 0.061
same,NP40-soluble protein abundance,VRK1; concentration: 8mM,1.51 ± 0.11
same,NP40-soluble protein abundance,VRK1; concentration: 10mM,1.56 ± 0.1
